Screening results as filed in PubChem.
M4 antag – human M4 muscarinic receptor antagonists, primary screen, CHO cells, Fluo-8 calcium fluorescence; Muscarinic acetylcholine receptor M4 (Homo sapiens), P08173; CHO-hM4 cells, ACh EC80; inhibition, % at 3 µM; 360,000 tested, 0.73% active; AID 624125, 2012;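 active = inhibition above its plate's cutoff, the mean inhibition of sample wells plus 3 SD, cut at about 27% in these data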;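 also: 0% = acetylcholine EC80 with DMSO and 100% = DMSO without agonist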
Target sequence (P08173 whole entry, looked up): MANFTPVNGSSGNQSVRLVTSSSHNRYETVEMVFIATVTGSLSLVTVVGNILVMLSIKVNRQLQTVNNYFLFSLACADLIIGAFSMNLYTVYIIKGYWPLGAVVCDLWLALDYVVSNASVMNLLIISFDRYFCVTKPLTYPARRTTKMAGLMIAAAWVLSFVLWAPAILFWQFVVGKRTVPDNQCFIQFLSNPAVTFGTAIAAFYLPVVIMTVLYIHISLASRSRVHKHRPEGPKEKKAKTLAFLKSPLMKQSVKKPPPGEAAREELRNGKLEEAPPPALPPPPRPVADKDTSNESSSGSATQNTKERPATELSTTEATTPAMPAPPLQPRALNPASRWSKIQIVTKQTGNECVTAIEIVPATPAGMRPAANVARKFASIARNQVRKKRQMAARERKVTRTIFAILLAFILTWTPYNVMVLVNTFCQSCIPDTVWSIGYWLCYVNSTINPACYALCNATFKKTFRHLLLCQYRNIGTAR
CHRM4 agonist – human M4 muscarinic receptor agonists, primary screen, CHO-K1 cells, Fluo-8 calcium fluorescence; Muscarinic acetylcholine receptor M4 (Homo sapiens), P08173; activation, % at 3 µM; CHO-K1 hM4/Gqi5; vehicle 0%, full acetylcholine response 100%; AID 624127, 2012; 360,000 tested, 0.14% active;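 active = activation above the run mean over all test wells plus 3 SD, cut at about 32% in these data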;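 also: peak over basal fluorescence ratio per well then scaled between controls; 0% = DMSO wells and 100% = acetylcholine at EC100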
M1 ag parental – counter-screen for M1 agonists: effect in parental CHO-K1 cells. Fluo-8 calcium fluorescence; scaled to maximal ATP response, vehicle zero. activation, % at 3 µM. 360,000 tested, 0.48% active. AID 602248, 2012; in the data active = activation above about 15%;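 also: untransfected CHO-K1 host cells lacking M1 receptor as counterscreen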
M4 PAM – human M4 muscarinic receptor positive allosteric modulators, primary screen, CHO-K1 cells, Fluo-8 calcium fluorescence; Muscarinic acetylcholine receptor M4 (Homo sapiens), P08173; CHO-K1 hM4/Gqi5, ACh EC20; 0% = ACh EC20, 100% = maximal ACh; activation, % at 3 µM; 360,000 tested, 0.4% active; AID 624126, 2012;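 active = activation above its plate's cutoff, the mean activation of sample wells plus 3 SD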
M1 PAM parental – nonselective calcium activators in parental CHO-K1 cells, primary screen, counter-screen for M1 PAM project, cell-based, Fluo-8 calcium fluorescence, full deck, 1536-well. activation, % at 3 µM. ATP EC20; 0% at ATP EC20, 100% at ATP max. 360,000 tested, 0.02% active. AID 602247, 2012;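 active = activation above the run cutoff, the mean activation of all test compounds plus 3 SD, cut at about 40% in these data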;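 also: peak over basal fluorescence ratio in a 140 s read after ATP addition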
CHO-K1 Ca antag – M1 antagonist counterscreen hit in parental CHO-K1 cells. ATP-induced calcium, Fluo-8 fluorescence. inhibition, % at 3 µM. 360,000 tested, 0.6% active;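 active = inhibition above a per-plate cutoff, the plate's mean sample inhibition plus 3 SD, cut at about 24% in these data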;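 also: 0% = DMSO plus EC80 ATP and 100% = DMSO alone without ATP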
* hit, by the source's call; · = not tested or not shown. In the library only some 2% were active in any assay of this set; here they are far more common.

SMILES	M4 antag	CHRM4 agonist	M1 ag parental	M4 PAM	M1 PAM parental	CHO-K1 Ca antag
CN(C)C(=O)C(=O)c1cccn1-c1ccccc1C#N	-10	1	0	1	4	6
N#Cc1cc2nc(O)c(O)nc2cc1[N+](=O)[O-]	-3	0	0	4	11	-2
S=C(Nc1cc(Cl)cc(Cl)c1)NC1CCN(Cc2ccccc2)CC1	20	35*	17*	-13	-6	25*
O=C(COc1ccc([N+](=O)[O-])cc1)Nn1cnnc1	-6	10	4	-9	15	-9
O=c1[nH][nH]c2cc(=O)n(-c3ccc(Cl)cc3)nc12	2	0	0	-2	17	-5
Cc1cccc2c1Sc1ccccc1CC2=O	-15	-1	0	14	11	-6
CCN(CC(=O)NCc1ccc(Cl)cc1)C(=O)COc1cccc(C(F)(F)F)c1	-19	2	0	4	-8	2
COc1cc([N+](=O)[O-])ccc1N=Nc1c(N)[nH]n(-c2ccccc2)c1=O	-3	1	17*	-3	22	1
COc1cccc(C(=O)/C=C2\Sc3ccccc3N2C)c1	-6	1	0	-1	-11	24*
COc1ccc(CCN(C)C(=O)CSc2nnc(C3CC3)n2N)cc1OC	0	0	0	1	-2	-1
Cc1ccc2c(CC(=O)NC3CCS(=O)(=O)C3)coc2c1C (centres undefined)	13	2	0	18*	-1	-12
N/C(=N\OCc1ccc([N+](=O)[O-])cc1)c1ccncc1	6	1	-1	7	-10	30*
CCSc1nsc(NC(=O)Nc2ccccc2Cl)n1	8	12	7	-11	-16	28*
CCOC(=O)c1ccc2c(c1)nc(C1CCN(S(=O)(=O)c3cccs3)CC1)n2CC	13	18	15*	-21	3	-6
Cc1sc2ncnc(N3CCCCC3)c2c1C	-6	3	2	8	-6	-37
COc1ccccc1C1(O)C(=O)Nc2ccccc21 (centres undefined)	-13	2	0	15*	5	-13
CN(C)c1ccc(/C=C/CNC[C@H]2O[C@@H](n3ccc(N)nc3=O)[C@H](O)[C@@H]2O)cc1	-2	1	1	-2	15	-9
COCCCNc1cc(C)nc2ccccc12	-1	2	0	7	20	-7
C1=CN2CCC1C(c1ccccc1)C2 (centres undefined)	36*	3	0	-11	2	7
Oc1ccc(Br)cc1-c1cc(-c2ccccc2Cl)[nH]n1	7	1	0	-8	-6	1
CC(=O)N(c1ccccc1C)C1CCCC1	-1	1	1	5	32	-15
COc1ccc(N2C[C@H](C)[C@@H](CC(=O)Nc3ccc(Br)cc3)C2=O)cc1	-19	8	4	2	-13	25*
CCCCCCN1C[C@@H](O)[C@H](n2cc(C3CC3)nn2)C[C@@H]1c1ccccc1	-18	2	0	7	0	-2
CC(=O)Nc1ccc2c(c1)OCCOCCOc1cc(NC(C)=O)ccc1OCCO2	27*	5	2	13	-14	-1
Cn1c(=O)c([N+](=O)[O-])c(NCCCn2ccnc2)c2ccccc21	-1	2	15*	-12	13	0
SMILES	M4 antag	CHRM4 agonist	M1 ag parental	M4 PAM	M1 PAM parental	CHO-K1 Ca antag
CC1(C)CC(NC(=O)c2ccc(-c3ccc([N+](=O)[O-])cc3)o2)CC(C)(C)N1	3	0	0	20*	-13	-4
CCOc1ccc(-n2c(SCc3ccc([N+](=O)[O-])cc3)nnc2-c2ccccc2)cc1	7	-1	0	3	21	-7
O=C(Nc1ccc(F)cc1)Nc1ccc2c(c1)OCO2	-2	11	21*	-4	-11	10
COc1ccc(OC)c(NS(=O)(=O)c2ccc(N3CCCC3=O)cc2)c1	-9	4	3	-4	25	3
CN(C)C(=O)CCc1ccc2c3c([nH]c2c1)[C@]1(CCC2CCCC2)[C@@H](C(=O)N2CCOCC2)C[C@H](CC(=O)NCCC2=CCCCC2)C(=O)N1CC3	-2	1	0	-3	7	-12
O=C(/C=C/c1ccc(Cl)cc1Cl)NCCN1CCOCC1	-13	1	0	30*	-6	0
CCOC1=C2[C@@H](CN(S(=O)(=O)c3ccccc3C)[C@H]2c2ccc(Cl)cc2)[C@H]2C(=O)N(c3ccccc3)C(=O)[C@H]2C1	0	0	1	-5	11	5
NCCCCCc1nnc(SCc2ccc(Cl)c(Cl)c2)o1	67*	3	1	-31	13	1
CCCc1cc(C(=O)Nc2cc(OC)ccc2OC)cs1	-11	-1	-1	-4	-29	25*
O=C(CSc1nc2ccccc2c(=O)n1CCCC(=O)N1CCCC1)NCc1ccco1	-22	0	0	7	3	9
O=C(NCCc1ccccc1)C1C(=O)Nc2ccccc2C(=O)N1C1CCCCC1 (centres undefined)	-6	4	·	3	·	·
COc1ccc(C2CC=C(C(C)=O)CN2S(=O)(=O)c2ccccc2)cc1 (centres undefined)	-17	5	2	-6	7	24*
Oc1ccccc1NCC(O)Cn1ccc2ccccc21 (centres undefined)	35*	3	1	18	0	1
CCc1nn2c(=O)c(S(=O)(=O)Nc3ccc(Cl)cc3)c(C)nc2s1	-7	7	2	-7	18	-11
CC(=O)Nc1cccc(C(=O)OCC(=O)NC(=O)NC2CCCC2)c1	3	2	2	12	-7	-3
O=C(C[n+]1cc(-c2ccc(F)cc2)n2c1CCC2)Nc1nc(-c2ccc(F)cc2)cs1	4	0	2	-9	33	-16
Cn1cc(CNC(=O)C2CCC(=O)N(Cc3ccccc3F)C2)cn1 (centres undefined)	-11	0	0	20*	-1	-6
O=C(/C=C/c1ccccc1)N1CCC(Cc2ccccc2)CC1	-9	0	2	-3	20	-10
CCOC(=O)[C@]12CCC=C1N(Cc1ccco1)C(=O)[C@H](CC(=O)NCCCN1CCCC1=O)C2	0	0	0	2	-3	-4
